ERK EGF block: inhibitors of EGF-stimulated ERK signaling pathway; HEK293-V1b, EGF-stimulated phospho-ERK AlphaScreen; Potency, µM (highest dose often 11.5 µM), without a hit: at the highest dose activity change, negative = inhibition, usual class: inhibitors; 130,000 tested, 0.41% active; AID 1454; active means well fitted inhibition curve with a large enough effect;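 further: plate controls were stimulated vehicle wells for no effect and unstimulated vehicle basal for full effect; nearly all actives have a fitted effect of over 55% in size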
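Readout: AlphaScreen signal for phosphorylated ERK in lysed HEK293 cells stably expressing V1b. Stimulus 25 nM EGF, 5 min, following 30 min compound exposure. Data scaled to DMSO basal and full EGF activation.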
* marks the source's active call; other numbers are inactive results; ! = a repeat was not active; [ ] = dose if it differs, or a comment. Shown is part of a subset that was picked to be rich in hits. Potency means the concentration at half of the fitted maximal effect.

SMILES	ERK EGF block
CN(C)C(=O)c1ccc(-c2ccc3ncnc(NCc4cccnc4)c3c2)cc1	29%
CCC(=O)Nc1ccc(N/C(N)=N/c2nc(C)cc(C)n2)cc1	-3%[57.5 µM]
CN(C)S(=O)(=O)c1ccc(-c2csc(N/N=C/c3ccco3)n2)cc1	20µM*
Cc1c(S(=O)(=O)c2ccccn2)c(N)n(Cc2cccc(Cl)c2)c1C	7%[57.5 µM]
O=S(=O)(Nc1ccc(N2CCCCC2)cc1)c1ccccc1	3%
CC(C)C1/C(=N/O)CC(c2ccccc2)NC1c1ccccc1 (stereo not given)	-11%[57.5 µM]
OCC(O)C(O)[C@H](O[C@H]1OC(CO)C(O)C(O)C1O)[C@H](O)CO (stereo not given in full)	24%
Cc1ccccc1N=C/C=C1/C=C(c2ccccc2)OC(C)(C)O1	1%
CC(=O)OC1CC2C(C)(C)C(O)C=C[C@@]2(C)C2CC[C@@]3(C)C(c4ccoc4)OC(=O)C4OC43[C@]12C (stereo not given in full)	17%
COc1ccc(-c2nc(CN3CCN(c4cc(C)nc(C)c4)CC3)c(C)o2)c2ccccc12	-16%
O=C1CC(c2ccccc2)CC(O)=C1C=Nc1ccc(Cl)cc1 (stereo not given)	5%
Cc1ccccc1CN1CCN(S(=O)(=O)c2cccs2)CC1	1%
CCOc1cc(/C=C2/NC(=O)N(CC(=O)OC)C2=O)ccc1OC	-3%
COc1ccc2c(c1)C(=O)[C@@H](OC(=O)NCCc1ccc(OC)c(OC)c1)[C@H](c1ccc(OC)c(Br)c1)O2	-8%
Cc1ccc(N=c2c([N+](=O)[O-])nn(-c3ccc4c(c3)OCCO4)n2O)c(Cl)c1	5%
COCCNC(=O)[C@H](C)/C=C(\c1cccnc1)C(NC(=O)OCc1ccccc1)c1ccc(C(=O)OC)cc1 (stereo not given in full)	-1%
O=C(/C=C/c1cccnc1)c1cc(F)ccc1O	4%[57.5 µM]
COc1ccc(-c2nn(-c3ccccc3)cc2/C=N/N=C(N)N)cc1OC	25µM*
Cc1cc(N)c2ccccc2n1	2%
O=C1/C(=C/c2ccncc2)CCC/C1=C\c1ccncc1	22µM*
Cc1cccc(-c2cc3nc(C)cc(C)n3n2)c1	-13%
COc1ccccc1-c1ccc2ncnc(NCc3cccnc3)c2c1	66%
CCC/C=C(\CCC)C(NC(=O)C(C)(C)C)c1ccc(C(=O)OC)cc1 (stereo not given)	1%
CCOC(=O)C1C(c2ccccc2)C(C(=O)OCC)S(=O)(=O)C(CCN(CC)CC)S1(=O)=O (stereo not given)	2%
O=C(CCNC(=O)c1ccccc1Cl)Nc1ccc(Br)c(C(F)(F)F)c1	28µM*
SMILES	ERK EGF block
C=C(CO)C1Cc2c(ccc3c(=O)c4c(oc23)COc2cc(OC)c(OC)cc2-4)O1 (stereo not given)	-17%
CC(C)Cn1nnnc1S(=O)(=O)Cc1ccccc1	-9%
O=C(c1ccco1)N1CCC2(CCCN(c3ncccn3)C2)CC1	10%
CC(=O)Nc1ccc(Nc2ncnc3ccccc23)cc1	-3%[57.5 µM]
COc1ccccc1S(=O)(=O)c1ccccc1[N+](=O)[O-]	-11%
COc1ccc(C(=O)N2CCC[C@@]3(CCN(c4ccccn4)C3)C2)cc1	1%
CC1(C)C=Cc2c(cc3occ(-c4ccc5c(c4)OCO5)c(=O)c3c2O)O1	12%
O=C(NCCc1cn2ccccc2n1)c1cc(COc2ccc3ncccc3c2)on1	28µM*
C=CCOC(=O)C1=C(C)NC(C)=C(C(=O)OCC=C)C1/C=C/c1ccccc1	25µM*
COc1ccc(C(=O)OCc2csc(C)n2)c(O)c1	-2%
CNC(=O)[C@H]1O[C@@H](n2cnc3c(NCc4cccc(I)c4)ncnc32)[C@H](O)[C@H]1O	19%
NS(=O)(=O)c1ccc(N/N=C/c2ccc3c(c2)OCO3)c([N+](=O)[O-])c1	-2%
CO[C@@H](CCOCc1ccccc1)C[C@H]1O[C@H](C(=O)OC(C)C)C=C[C@@H]1C	-11%
COC(=O)[C@H]1C[C@@H]1[C@H](NC(C)=O)c1ccccc1	10%
CN(C)CCCN(C(=O)c1sc2ccccc2c1Cl)c1nc2ccc(F)cc2s1	0%
CS(=O)(=O)Oc1ccc2c(c1)O/C(=C\C=C\c1ccccc1)C2=O	7.9µM*
C1=C(CCNc2ncnc3nc[nH]c23)CCCC1	5%
Cc1ccc(Sc2ccc(CN3CCCCC3)cc2[N+](=O)[O-])cc1	10µM*
NC(=O)c1ccccc1OC1CCC1	-9%[57.5 µM]
O=C1c2ccccc2C(=O)c2c(O)ccc(O)c21	-11%
CCOC(=O)c1nc2ccccc2nc1C	2%
Cn1c(N)c(C(=O)COC(=O)[C@@H]2CCCN2S(=O)(=O)c2ccc(Cl)cc2)c(=O)n(C)c1=O	-9%[57.5 µM]
Cc1ccc(C2/C(=C(\O)c3c(C)nc4ccccn34)C(=O)C(=O)N2CCN(C)C)o1 (stereo not given)	-8%[57.5 µM]
COc1ccc(CCNc2ncnc3c2[nH]c2cc(OC)c(OC)cc23)cc1OC	-13%[57.5 µM]
Clc1ccccc1-c1nccc(-n2ccnc2)n1	26%
SMILES	ERK EGF block
CCCCC/C=C\C/C=C\C/C=C\CC1OC1CCCC(=O)O (stereo not given)	-6%
O=C1c2ccccc2C(=O)c2c(Nc3ccc(CCO)cc3)ccc(O)c21	14µM*
COc1ccc(N2CC(=O)N(c3ccccc3)C2=S)cc1	5%
NCCC[C@@H](CC(=O)N[C@@H]1CCNC[C@H]1C(=O)N[C@H](CC(=O)N[C@@H](CCC(=O)O)CC(=O)O)Cc1ccccc1)NC(=O)C[C@H](CO)NC(=O)[C@@H]1CNCC[C@H]1N	-9%
COC(=O)[C@@]1(Cc2ccc(OC)cc2)[C@H]2c3cc(C(=O)N4CCCC4)n(CCc4ccccn4)c3C[C@H]2CN1C(=O)c1ccccc1	-7%
NC(=O)c1cccnc1Nc1cccc(F)c1	-4%
C=CCOc1ccc(/C=C2\SC(=S)N(C(C(=O)O)c3ccccc3)C2=O)cc1 (stereo not given)	0%[57.5 µM]
Cc1c(C(=O)OCC(=O)Nc2ccc(C(N)=O)cc2)cccc1[N+](=O)[O-]	0%
COc1ccc(C2C3(C#N)C(N)=NC(OC)(OC)C23C#N)cc1 (stereo not given)	25µM*
O=S(=O)(c1ccc(Cl)c(NC(=S)N/N=C/c2ccc(O)cc2)c1)N1CCOCC1	28µM*
O=C(O)CCC(=O)Nc1ccc(C(=O)OCC(=O)c2ccc(Cl)cc2Cl)cc1	-5%
COc1ccc(Nc2oc(-c3ccccc3)nc2C#N)cc1	-4%
CC(=O)Nc1cccc(-c2csc(Nc3ccc(Cl)cn3)n2)c1	28µM*
CC(C)CC1NC(=O)C(CCCN)NC(=O)C(C(C)C)NC(=O)C2CCCN2C(=O)C(Cc2ccccc2)NC(=O)C(CC(C)C)NC(=O)C(CCCN)NC(=O)C(C(C)C)NC(=O)C2CCCN2C(=O)C(Cc2ccccc2)NC1=O (stereo not given)	3.5µM*
CCN(CC)c1ccc(/C=N/N2CCN(Cc3ccccc3)CC2)cc1	28µM*
COc1cc2c(cc1O)C(Cc1ccc(O)cc1)[N+](C)(C)CC2 (stereo not given)	9%
CCNc1ncc2nc(-c3cc(F)cc(F)c3)c(=O)n(Cc3cccs3)c2n1	-1%
CO[C@H]1C=CO[C@@]2(C)Oc3c(C)c(O)c4c(O)c(c(C=NN5CCN(C6CCCC6)CC5)c(O)c4c3C2=O)NC(=O)C(C)=CC=C[C@H](C)[C@H](O)[C@@H](C)[C@@H](O)[C@@H](C)[C@H](OC(C)=O)[C@@H]1C	8.9µM*
COc1cc(/C=N/O)ccc1OCc1ccc(Cl)cc1	-11%
O=C(O)c1ccc(OCCn2ccnc2)cc1	-7%[57.5 µM]
O=C1c2cccc3cccc(c23)C(=O)N1CCN1CCN(CC(O)COCc2ccc(Cl)cc2)CC1 (stereo not given)	32µM*
COc1cccc(-c2ccc3ncnc(NC4CCNCC4)c3c2)c1	34%
O=S(=O)(c1ccc(NC(=S)N/N=C/c2ccc(O)c(O)c2)cc1)N1CCOCC1	-5%[57.5 µM]
Cc1ccc(N=CC2=C(O)CC(c3cccc(Cl)c3)CC2=O)cc1 (stereo not given)	-6%
CCc1c(C)nc(SCC(=O)N2CCCCC2CC)[nH]c1=O (stereo not given)	1%[57.5 µM]
O=[N+]([O-])c1cccc(-c2ccc(C(=S)N3CCOCC3)o2)c1	2%

Assay outcomes (PubChem BioAssay)
